# From PubChem BioAssay AID488969 (Vanderbilt High Throughput Screening Facility, 2010)
# Whole data set: some 110,000 compounds, median “z-score” near -0.1, cut for the highest 2% near 2. Shown is part of a subset that was picked to be rich in the highest values. The source made the active and inactive calls.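 Rule for the calls: active = z-score in the third read window above 3 or below -3; inactive = the rest.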
# Target: Metabotropic glutamate receptor 8 (Rattus norvegicus) (UniProt P70579)
# Experiment: rat mGluR8 modulators via GIRK flux, primary screen, cell-based, thallium flux, HTS (AID 488969)
# Conditions: HEK293 rat mGluR8, GIRK (G protein-gated inwardly rectifying potassium channel) thallium flux, FluoZin2; at 10 µM; stronger effect = higher value; submaximal glutamate (EC20) added with thallium
# Metabotropic glutamate receptor 8 (Rattus norvegicus), sequence (P70579 whole entry, looked up): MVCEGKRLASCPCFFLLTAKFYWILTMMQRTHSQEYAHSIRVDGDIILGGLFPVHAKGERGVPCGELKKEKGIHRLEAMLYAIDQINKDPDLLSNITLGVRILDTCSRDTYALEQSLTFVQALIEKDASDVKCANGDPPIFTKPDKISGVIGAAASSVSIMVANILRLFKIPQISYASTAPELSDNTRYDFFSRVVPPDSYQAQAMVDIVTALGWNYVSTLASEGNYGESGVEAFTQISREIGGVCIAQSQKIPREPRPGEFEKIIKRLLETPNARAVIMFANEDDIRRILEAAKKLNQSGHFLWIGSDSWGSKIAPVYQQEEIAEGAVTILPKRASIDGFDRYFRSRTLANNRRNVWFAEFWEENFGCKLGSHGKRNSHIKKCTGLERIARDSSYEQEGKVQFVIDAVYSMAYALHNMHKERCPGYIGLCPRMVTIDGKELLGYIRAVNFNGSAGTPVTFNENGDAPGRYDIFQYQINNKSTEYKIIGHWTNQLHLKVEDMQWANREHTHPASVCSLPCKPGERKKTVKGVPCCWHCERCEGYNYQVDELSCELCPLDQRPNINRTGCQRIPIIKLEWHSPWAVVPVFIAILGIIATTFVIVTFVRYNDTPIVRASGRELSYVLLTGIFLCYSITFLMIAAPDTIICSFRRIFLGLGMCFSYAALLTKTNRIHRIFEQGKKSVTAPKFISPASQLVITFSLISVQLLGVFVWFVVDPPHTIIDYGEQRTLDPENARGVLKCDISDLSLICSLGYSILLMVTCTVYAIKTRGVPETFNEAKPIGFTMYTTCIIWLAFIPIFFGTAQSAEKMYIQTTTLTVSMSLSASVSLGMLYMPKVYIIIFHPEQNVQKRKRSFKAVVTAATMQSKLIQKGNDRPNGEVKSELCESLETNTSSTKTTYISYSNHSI
row,Structure (SMILES),z-score
1,O=C(CSc1ncn[nH]1)Nc1ccc([N+](=O)[O-])cc1Br,-0.12
2,CC(C)Sc1nc2c(c(=O)n1-c1ccc(F)cc1)SCC2,-0.98
3,COc1ccc(/C=N/NC(=S)Nc2ccccc2)cc1COc1ccccc1F,-0.0868
4,Cc1ccc(C)c(NC(=S)NNC(=O)c2ccc(Br)o2)c1,0.537
5,S=c1[nH]cc(-c2ccccc2)n1-c1ccccc1Cl,0.447
6,COc1ccc(NC(=O)CCS(=O)(=O)c2ccccc2)c(OC)c1,0.256
7,COc1cc(NC(=O)CSCC(=O)Nc2cccc(C(F)(F)F)c2)c(Cl)cc1Cl,-0.193
8,COc1ccc(-c2c3c([nH]c(=S)c2C#N)CCC3)cc1,2.17
9,Cc1ccc2nc(NC(=O)CSc3nc4ccccc4o3)sc2c1,0.182
10,Cc1cccc(NC(=O)C2CCCC2)c1,0.277
11,COc1cc(-c2cc3nc(C)c(C)c(=O)n3[nH]2)cc(OC)c1OC,2.19
12,O=C(O)c1cccc(Nc2ncnc3c2cnn3-c2ccccc2)c1,-1.14
13,COc1cccc(Nc2ncnc3ccccc23)c1,-0.25
14,Cc1cccc(C)c1-n1c(C)cc(/C=C2\NC(=O)NC2=O)c1C,-0.96
15,N#CCCN1CCN(S(=O)(=O)c2ccc3c(c2)OCCCO3)CC1,-0.473
16,O=[N+]([O-])c1ccc2c(c1)C(N1CCOCC1)/C(=C/COc1ccc3ccccc3c1Br)O2 (centres undefined),-0.0823
17,c1nc(N2CCOCC2)c2c3c(sc2n1)CCCC3,-0.441
18,COCCCNCCCCOc1ccccc1-c1ccccc1,0.319
19,Cc1ccc(/C=N/NC(=O)c2cccs2)s1,1.3
20,CC(C)CNC(=S)NC(=O)c1ccc(Cl)cc1Cl,13.8 (active)
21,CCOC(=O)c1c(C)n(C)c2ccc(OCC(O)CN(CC)CC)cc12 (centres undefined),0.554
22,O=C(Cn1cccc1)N1CCN(c2ccc(F)cc2)CC1,-0.241

row,Structure (SMILES),z-score
1,CC(C)Oc1cc(NC(=O)CS(=O)CC(=O)Nc2cccc(C(F)(F)F)c2)c(Cl)cc1Cl (centres undefined),2.75
2,CCOc1ccccc1C(=O)N(Cc1ccco1)C1CCS(=O)(=O)C1 (centres undefined),0.0514
3,CCOc1ccc(-n2c(SCc3nc(-c4cccs4)no3)nnc2-c2ccncc2)cc1,7.31 (active)
4,CC(=O)Nc1ccc(NC(=O)CSc2ccc(C)cc2)cc1,0.00682
5,O=C(O)c1ccc(-c2nc(-c3ccccc3)c(-c3ccccc3)[nH]2)cc1,-1.56
6,CC(=NCCCN(C)C)C1=C(O)c2ccccc2C1=O,0.45
7,O=C(N/N=C/c1ccc(O)cc1)/C(=C/c1ccccc1)CCO,-0.0513
8,CCOC(=O)Cn1c(=O)oc2cc(S(=O)(=O)Nc3ccc(N(CC)CC)cc3C)ccc21,2.74
9,CC(C)Cc1cc(C(=O)Nc2sc3c(c2C#N)CCC3)no1,1.32
10,N#CCC(=O)N/N=C1\CCCCC1C1CCCCC1 (centres undefined),0.419
11,CC(C)(C)c1ccc(C(=O)NCc2cccnc2)cc1,0.116
12,O=C(CSc1cnc2ccccc2n1)NC1CCCC1,-0.494
13,CCN(CC)c1ccc2cc(C(C)=O)c(=O)oc2c1,-2.23
14,CNC(=S)N/N=C(\C)c1ccc(C)c(C)c1,1.2
15,C=CCNC(=O)C1CC(=O)N(c2ccc(OCC(=O)Nc3ccccc3)cc2)C1 (centres undefined),4.85 (active)
16,Cc1cccc(N=C2NC(=O)/C(=C\c3cccs3)S2)c1,0.692
17,COc1ccc2c(C(=O)CN3CC(C)OC(C)C3)c[nH]c2c1 (centres undefined),-0.0527
18,O=C(O)c1ccc(CNCc2ccc(Cl)cc2Cl)cc1,-0.14
19,CCOc1ccccc1OCCCCCc1c(C)n[nH]c1C,3.05 (active)
20,O=C(O)C1CC=CCC1C(=O)Nc1cc(Cl)ccc1Cl (centres undefined),-0.205
21,Cc1ccc(NC(=O)CN2C(=O)N/C(=C/c3ccc(C)s3)C2=O)cc1,0.22
22,COc1ccc(Nc2ncnc3c2cnn3Cc2ccccc2)cc1,-1.73

row,Structure (SMILES),z-score
1,Cc1cc(/C=C2\C(=N)N3C(SCc4ccccc4)=NSC3=NC2=O)c(C)n1Cc1ccccc1,0.143
2,Cc1ccc2oc(=O)c(/C=C(\O)c3sc(C)nc3C)nc2c1,-0.168
3,Cc1ccc(OCCCCn2cnc3ccccc32)c(C)c1,-0.0373
4,CCOC(=O)c1ccc2nc(NC(=O)c3ccco3)sc2c1,-0.0743
5,CCCCCCn1cnc2c(c1=O)c1nc3ccccc3nc1n2Cc1cccs1,-1.43
6,CCc1nc(Nc2ccc(OC)c(OC)c2)c2nnn(Cc3ccccc3Cl)c2n1,0.049
7,Clc1cccc(CSc2nnc(-c3ccccn3)n2Cc2ccco2)c1,3.12 (active)
8,CC(C)OC(=O)CSc1nnc(Cc2ccccc2)n1Cc1ccco1,-0.4
9,CCCCn1nc2cc(C(=O)NCCc3ccc(C)cc3)ccc2c1OCC,-0.356
10,O=C(Oc1ccnc2cc(Cl)ccc12)N1CCOCC1,-0.719
11,O=C1NC(=S)S/C1=C/c1ccc(N2CCOCC2)o1,0.253
12,CCOC(=O)c1sc(C)c(C(=O)NCC(C)(C)CN(C)C)c1N,0.753
13,CCCc1nc2ccccc2c(=O)n1/N=C/c1c(C)[nH]n(-c2ccc(C)cc2)c1=O,1.38
14,COC(=O)c1[nH]c2ccc(C)cc2c1NC(=O)CN1CCCC(C)(C)C1,-0.603
15,CCCCNC(=S)NC(=O)c1ccccc1Br,6.17 (active)
16,COC(=O)c1cccc(NC(=O)NC23CC4CC(CC(C4)C2)C3)c1,-0.16
17,CCN(CC)CCCn1c(=S)[nH]c2ccccc2c1=O,0.126
18,O=C(CN(Cc1ccc(F)cc1)C(=O)c1ccco1)NCc1ccc(F)cc1,-1.36
19,COC(=O)/C(=C/Nc1cccc2ccccc12)[N+](=O)[O-],-0.204
20,CSc1nc(-c2ccccc2)nc(N)c1C(C)=O,-0.0854
21,Cc1ccc(C(=O)N2CCN(c3ccc(C(F)(F)F)cn3)CC2)c(C)c1,-0.0998
22,O=C(NCC1CCCO1)c1ccc2c(=O)n(CC3CCCO3)c(=S)[nH]c2c1 (centres undefined),0.352

row,Structure (SMILES),z-score
1,O=C(Cc1ccccc1)N1CCN(C(=O)c2ccco2)CC1,-0.0691
2,Cc1cccc(NC(=S)NNC(=O)c2ccco2)c1,0.0496
3,CCn1c(-c2nn(C)c(C)c2Cl)n[nH]c1=S,-0.461
4,COc1ccc(C2CC(c3ccc(Br)cc3)Nc3nc(N)nn32)cc1 (centres undefined),1.67
5,CCC(CC)c1nnc(NC(=O)C2COc3ccccc3O2)s1 (centres undefined),3.82 (active)
6,Cc1nn(-c2ccccc2)c(Cl)c1/C=C1\SC(=S)NC1=O,-0.842
7,O=C(CSc1nc2ccccc2n1CCc1ccccc1)NC1CCS(=O)(=O)C1 (centres undefined),2.39
8,O=C(Nc1ccc2oc(-c3ccncc3)nc2c1)c1ccccc1F,-0.225
9,CCOC(=O)C1=C(C)N(C)C(=O)NC1c1cc2c(cc1Br)OCO2 (centres undefined),1.61
10,Cc1ccc(C)c(-n2ccnc2SCC(=O)O)c1,-0.0351
11,O=c1c(O)c(-c2cccs2)oc2ccccc12,17.2 (active)
12,C/C(N)=C(/C#N)C(=O)CSc1nnc(Nc2ccccc2C)s1,-0.126
13,COc1cc(Cl)cc2c1Sc1ccccc1/C2=C/CCN(C)C,3.63 (active)
14,COc1ccc(-c2nnc(NC(=O)c3ccc(S(=O)(=O)N4COCC4(C)C)cc3)o2)cc1,1.22
15,Fc1ccccc1N1CCN(CC2CC3C=CC2C3)CC1 (centres undefined),-0.343
16,CC(C)OC(=O)c1cccnc1N1CCN(c2ccc(F)cc2)CC1,-0.216
17,COc1cc(CC(=O)Nc2ccc3nc(C)sc3c2)cc(OC)c1OC,-0.158
18,COc1ccccc1CNS(=O)(=O)c1c(C)[nH]c(=O)[nH]c1=O,0.0871
19,COc1ccc2nc(SCC(=O)NC3CCCc4ccccc43)[nH]c2c1 (centres undefined),0.0427
20,O=C(COC(=O)c1sc2ccccc2c1Cl)NC1CCCCC1,-0.479
21,CCN1CCN(CCCOc2ccc(-c3ccccc3)cc2)CC1,4.56 (active)
22,O=C(NC(=S)Nc1ccccc1N1CCCC1)c1ccc([N+](=O)[O-])cc1,14.4 (active)

row,Structure (SMILES),z-score
1,Cc1ccc(C)c(OCC(=O)N/N=C/c2c(C)nn(-c3ccccc3)c2Cl)c1C,-0.185
2,CC(C)NC(=S)N=Nc1c(O)[nH]c2ccc(C(C)C)cc12,0.589
3,CC(C)NC(=O)C1CCN(C(=O)C(C(=O)c2ccccc2)n2cc(Cl)ccc2=O)CC1 (centres undefined),0.609
4,CCSc1nc(N)c(C#N)c(-c2ccco2)c1C#N,-0.377
5,O=c1c2ccccc2[nH]c(=S)n1Cc1cccs1,2.21
6,COc1cc2c(C(=O)N3CCN(C4CCCCC4)CC3)cn(CC(C)C)c(=O)c2cc1OC,2.68
7,COc1ccc(OCc2nc(N)nc(Nc3ccc(C)cc3)n2)cc1,0.32
8,CCCS(=O)(=O)N1CCCC(C(=O)NC2CCCCC2)C1 (centres undefined),0.0604
9,O=c1[nH]cnc2sc3c(c12)CCN(Cc1ccccc1)C3,0.233
10,CC(C)COc1ccc(Cc2cnc(N)nc2N)cc1,7.02 (active)
11,c1ccc2c(c1)CC1(CCCC1)n1nnnc1-2,-0.648
12,COc1ccccc1S(=O)(=O)Nc1cccc(-c2nnc3n2CCCCC3)c1,-0.163
13,CCOc1ccccc1N1CCN(C(=O)C(F)(F)F)CC1,-0.337
14,Cc1cc(NC(=O)C2C3C(=O)N(Cc4ccc(Cl)cc4)C(C(=O)NCc4ccccc4)C34C=CC2(C)O4)no1 (centres undefined),0.193
15,COc1cc(Cn2ccnc2)c(OC)cc1Cn1ccnc1,-0.198
16,NCCCCCc1nnc(SCc2ccccc2Cl)o1,1.74
17,O=C(Nc1ccccc1C(=O)N/N=C/c1ccco1)c1ccc(Cl)cc1,0.162
18,COc1ccc(CSc2nc(C)cc(=O)[nH]2)cc1Br,-1.02
19,O=C(CSc1nnc(-c2cnccn2)n1Cc1ccco1)c1ccc(Cl)cc1,-0.74
20,COC(=O)COn1c(SC(C)C)nc2ccccc2c1=O,2.57
21,Cc1cccc(C(=O)Nc2ccccc2C(=O)OCC(=O)Nc2ccc(C#N)cc2)c1,2.11
